# From PubChem BioAssay AID2551 (National Center for Advancing Translational Sciences (NCATS), 2010)
# Among all 310,000 compounds or so, about 17,000 (5.5%) were called active. Entries that show only a call come without a potency. About 11% were inconclusive and are not listed. The full list was thinned out, with actives kept by preference. Unmarked numbers belong to inactive results. Calls follow the shape of the dose curve; as a rule, active = well fitted inhibition curve with a large enough effect; inconclusive = small, poorly fitted or top-dose-only effect, or effect the other way; inactive = no such curve, though single readings can be large or run the other way.
# Molecular target: Nuclear receptor ROR-gamma (Mus musculus) (UniProt P51450)
# Sequence (P51450 whole entry, looked up): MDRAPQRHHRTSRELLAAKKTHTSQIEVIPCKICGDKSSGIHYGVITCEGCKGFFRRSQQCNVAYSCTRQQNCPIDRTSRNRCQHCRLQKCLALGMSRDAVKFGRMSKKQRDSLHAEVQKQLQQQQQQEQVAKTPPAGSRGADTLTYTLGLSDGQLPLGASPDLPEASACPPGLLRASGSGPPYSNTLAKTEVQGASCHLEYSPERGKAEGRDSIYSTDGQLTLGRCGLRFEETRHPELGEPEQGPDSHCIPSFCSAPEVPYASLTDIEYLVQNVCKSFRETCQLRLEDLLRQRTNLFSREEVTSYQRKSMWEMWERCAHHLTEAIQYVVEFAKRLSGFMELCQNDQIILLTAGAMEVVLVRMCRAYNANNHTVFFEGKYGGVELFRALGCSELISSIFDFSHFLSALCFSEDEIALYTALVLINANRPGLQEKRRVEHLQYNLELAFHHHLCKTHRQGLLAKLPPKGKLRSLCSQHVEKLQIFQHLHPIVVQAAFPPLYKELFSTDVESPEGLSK
# Test: qHTS for inhibitors of ROR gamma transcriptional activity; also: nearly all actives have a fitted effect of over 60% in size
# Settings: Drosophila S2 Gal4-RORgamma UAS-luciferase reporter, 20 h; series mostly up to 53.6 µM
# Procedure, shortened: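 Schneider cells (Drosophila), stable Gal4 DBD–ROR gamma + UAS-luc; 1 hr cmpd preincubation; Cu2+ induction 700 uM final; 20 hr ambient; luminescence.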
# Potency is read from the fitted curve at half-maximal effect.
Compound,Potency,"activity change, negative = inhibition"
COc1cccc(CNC(=O)Cn2c(=O)oc3cc(S(=O)(=O)N4CCCCC4)ccc32)c1,inactive,
Cc1onc(-c2ccccc2)c1C(=O)N1CCOCC1,inactive,
O=Cc1cn(Cc2ccccc2)nc1-c1cccnc1,inactive,
O=C(c1cccc(Cl)c1)N1CCN(Cc2ccccc2)CC1,inactive,
Cc1ccnc(NS(=O)(=O)c2ccc(NC(=O)c3ccc(S(=O)(=O)N4CCOCC4)cc3)cc2)n1,inactive,
COCc1ccc(CN2CCC(Oc3ccc(C(=O)NCc4ccccn4)cc3)CC2)o1,inactive,
Cc1ccc(NS(=O)(=O)c2ccc3c(c2)NC(=O)CO3)cc1,inactive,
Cc1cccc(CCNS(=O)(=O)c2ccc3c(c2)NC(=O)CO3)c1,inactive,
O=C(O)c1ccc2c(c1)C(=O)N(NC(=O)c1ccc(O)cc1)C2=O,11.2 µM (active),
NC(=O)c1ccc(NC(=O)COC(=O)C(Cc2ccccc2)NC(=O)c2ccccc2)cc1 (configuration not stated),inactive,
Cc1ccc(C(C)C)cc1OCC(=O)Nc1ccccc1N1CCCC1,inactive,
COc1cccc(CNC(=O)CN(C)S(=O)(=O)c2ccc3c(c2)c(=O)n(C)c(=O)n3C)c1,inactive,
COc1cccc(NC(=S)NCc2ccco2)c1,11.2 µM (active),
CCOC(=O)c1ccc(NC(=O)c2nc[nH]c2C(=O)NCc2ccccc2)cc1,3.55 µM (active),
CC(NC(=S)Nc1ccc(S(N)(=O)=O)cc1)c1ccc2c(c1)OCO2 (configuration not stated),inactive,
COc1ccc(N2CCN(S(=O)(=O)c3ccc4c(c3)N(C(C)=O)CCO4)CC2)cc1,inactive,
Cc1ccccc1-c1ccc(C(=O)O)s1,,-6.92% [at 96.6 µM]
CCCCCc1c(C)nc(N2CCN(Cc3ccc4c(c3)OCO4)CC2)[nH]c1=O,inactive,
COc1ccc(C(=O)Nc2ccccc2C(=O)N/N=C/c2ccc(O)c(OC)c2)cc1,0.199 µM (active),
Cc1ccc(OCC(=O)NC(C)c2ccccc2)cc1C (configuration not stated),inactive,
O=C(CCCCCNC(=O)c1ccccc1)N/N=C/c1ccccc1,inactive,
C=CCNC(=O)c1ccc(C)c(Br)c1,,5.36% [at 0.365 µM]
Cc1cc(C)cc(NC(=O)NC2CCCCCCC2)c1,inactive,

Compound,Potency,"activity change, negative = inhibition"
CC(=O)Nc1cccc(C(=O)Nc2nc(C)cs2)c1,inactive,
CN(C)c1cccc(C(=O)N2CCC(n3nccc3NC(=O)C3CCOC3)CC2)c1 (configuration not stated),inactive,
Cc1cc(C)c(NC(=O)CN2CCCCCC2)c(C)c1,inactive,
O=C(NC1CCN(C(=S)Nc2ccc(Cl)cc2)CC1)C1CCCCC1,inactive,
Cc1nc(Nc2ccccc2F)c2nnn(Cc3ccccc3Cl)c2n1,inactive,
Cc1cc(NC(=O)CN2CCCC(C)C2)n(-c2nc3ccccc3s2)n1 (configuration not stated),1.58 µM (active),
O=C(Nc1ccccc1Cl)/C(Cl)=C(\Cl)S(=O)c1ccccc1 (configuration not stated),0.891 µM (active),
COc1ccc(C2C3=C(CCCC3=O)N(CC(=O)O)C3=C2C(=O)CCC3)cc1,inactive,
CC1=NN(C(N)=S)C(=O)C1N=Nc1cc(Cl)ccc1Cl (configuration not stated),1.41 µM (active),
CC(=O)Oc1c2c(c3c(c1CC=C(C)C)O[C@@]14C(=CC5CC1C(C)(C)OC4(C/C=C(\C)C(=O)O)C5=O)C3=O)OC(C)(CCC=C(C)C)C=C2 (some centres not stated),5.62 µM (active),
COc1ccc(C(O)(C2CCCCC2)C(CN2CCCC2)c2ccccc2)cc1 (configuration not stated),inactive,
COC(=O)c1ccccc1NC(=O)CSc1n[nH]c(-c2ccncc2)n1,inactive,
COc1ccc(C(=O)NC(=S)Nc2ccc(N3CCCC3)cc2)cc1OC,0.447 µM (active),
COc1ccc(C(=O)NC(C)c2nccs2)cc1OC1CCN(C(C)C)CC1 (configuration not stated),inactive,
O=C(O)c1ccccc1NC(=O)c1ccccc1-c1ccccc1C(=O)O,inactive,
CC(C)=CCCC(C)CN1CCC(n2nccc2NC(=O)c2ccccc2)CC1 (configuration not stated),inactive,
COc1ccc(C(C(=O)NC2CCCC2)N(CCCO)C(=O)Cn2nnc(-c3ccc(C)o3)n2)cc1 (configuration not stated),inactive,
CC1(C)Cc2c(cnn2-c2cccc(F)c2)C(NC(=O)c2cc[n+]([O-])cc2)C1 (configuration not stated),inactive,
CCC(=O)c1ccc(OCC(=O)Nc2ccc3nc(C)sc3c2)cc1,inactive,
CCN1C(=O)c2cccc3c(S(=O)(=O)Nc4ccccc4O)ccc1c23,inactive,
Cn1c(=O)c2c(nc(NCCc3ccccc3)n2Cc2ccccc2)n(C)c1=O,11.2 µM (active),
CC(=O)Nc1ccc(NC(=O)CCCNC(=O)c2ccc(Cl)cc2)cc1,inactive,
CC(=O)Nc1ccc(Nc2ncnc3c2nnn3Cc2ccccc2Cl)cc1,inactive,

Compound,Potency,"activity change, negative = inhibition"
COc1ccc(CN2CCN(Cc3ccc(OC)c(OC)c3OC)CC2)cc1,inactive,
CC(C)Cn1cnc2c1c(=O)n(CC(=O)NN)c(=O)n2Cc1ccccc1,inactive,
COc1ccc(OCCC(=O)c2ccc(OC)cc2)cc1,inactive,
Cc1ccc2c(c1)c1ncn(CCC3=CCCCC3)c(=O)c1n2C,inactive,
O=C(CN(C(=O)c1nsc(Cl)c1Cl)c1cccc(F)c1)NC1CCCC1,inactive,
O=C(CN1CCN(c2ccc(F)cc2)CC1)Nc1cccc(C(F)(F)F)c1,inactive,
CCC(C)(C)n1nnnc1C(c1ccccc1OC)N1CCSCC1 (configuration not stated),inactive,
COc1ccc(NC(=O)CCCNC(=O)Cn2cnc3sc4c(c3c2=O)CCCC4)cc1OC,inactive,
COCc1nc2ccccc2n1Cc1ccccc1Br,6.31 µM (active),
O=C(Nc1n[nH]c(C(F)(F)F)n1)c1cccs1,inactive,
CC1=NN(C(=O)c2ccccc2Br)C(O)(c2cccnc2)C1 (configuration not stated),5.62 µM (active),
Cc1ccc(N2CCN(c3ccc([N+](=O)[O-])cn3)CC2)c(C)c1,inactive,
CCOC(=O)c1c(NC(=O)CCl)sc(C(=O)N(CC)CC)c1C,20 µM (active),
Cc1ccc(CN(CC(=O)NC2CCCCC2)C(=O)c2csnn2)cc1,inactive,
CCc1ccc(-c2cc(C)no2)cc1S(=O)(=O)NCCc1ccc(S(N)(=O)=O)cc1,inactive,
COc1cccc(N(CC(=O)NC2CCCC2)C(=O)Cn2nnc(-c3ccc(C)o3)n2)c1,inactive,
CCC(NC(=O)c1cc(COc2ccc(F)c(F)c2)on1)c1ccncc1 (configuration not stated),inactive,
Cc1ccc(C(CNC(=O)Nc2cccc(C)c2)N2CCN(C)CC2)cc1 (configuration not stated),inactive,
Cc1ccc(/C=N/NC(=O)C2=NNC(c3ccccc3)(c3ccccc3)C2)c(O)c1,1.26 µM (active),
CC(C)(C)NC(=O)CSc1nnc(NC(=O)CCc2ccccc2)s1,,5.59% [at 1.91 µM]
O=C1CSc2ccc(S(=O)(=O)NCc3ccccc3)cc2N1,inactive,
NS(=O)(=O)c1ccc(NC(=S)Nc2ccc(Br)c(Cl)c2)cc1,inactive,
COc1ccccc1CN1CCNC(=O)C1CC(=O)N(C)CC1CCOCC1 (configuration not stated),inactive,

Compound,Potency,"activity change, negative = inhibition"
COc1cc(OC)cc(C(=O)NCCSCc2ccc(Cl)cc2)c1,inactive,
Cc1ccnc2nc(C(=O)Nc3nnc(-c4ccccc4)o3)nn12,11.2 µM (active),
CC(=O)NCCC(=O)Nc1nc(-c2ccc3c(c2)OCCO3)cs1,inactive,
O=C(NCCNc1ccc([N+](=O)[O-])cc1Cl)c1ccccc1F,,-13.1% [at 1.91 µM]
COc1ccc(NC(=O)CNC(=O)Cc2ccccc2)cc1OC,inactive,
Cc1ccc(C(=O)N/N=C\c2cc(Br)c(Br)o2)cn1,11.2 µM (active),
CC(C)C(=O)Nc1cccc(NC(=S)NC(=O)C(c2ccccc2)c2ccccc2)c1,7.08 µM (active),
COc1ccc(COC(=O)c2ccc(Cl)c(S(=O)(=O)N3CCOCC3)c2)cc1F,inactive,
CCCCCNC(=O)C1c2ccccc2Oc2ccccc21,inactive,
COc1ccc2nc(Nc3nc(-c4ccncc4)cs3)sc2c1,inactive,
CCCC1CCC(=NNC(=S)NCCc2ccccc2)CC1 (configuration not stated),5.01 µM (active),
Cc1cc(-c2ccc(S(=O)(=O)N3CCN(c4cccc(C(F)(F)F)c4)CC3)s2)on1,inactive,
Cc1ccc(OCc2n[nH]c(=S)n2-c2ccccc2)cc1,0.708 µM (active),
S=c1[nH]nc(-c2cc(-c3ccccc3)n[nH]2)n1/N=C/c1c2ccccc2cc2ccccc12,7.94 µM (active),
CCC(C)N1C(=S)SC(C)(C)C1N(O)C(=O)NC1CCCCC1 (configuration not stated),inactive,
O=C(NC(=S)N1CCN(Cc2ccccc2)CC1)c1ccccc1,1 µM (active),
Cc1cccc(NC(=S)Nc2ccc3cn[nH]c3c2)c1,inactive,
CC(NS(=O)(=O)c1ccccc1)c1n[nH]c(=S)n1-c1ccccc1 (configuration not stated),inactive,
Cc1ccc(S(=O)(=O)N(C)C)cc1NC(=O)COC(=O)C1COc2ccccc2O1 (configuration not stated),inactive,
Cn1cc[n+](C)c1COc1ccc(C=O)cc1,,-16.6% [at 1.91 µM]
CCc1c(C)c2ccc(OC3CCCCC3=O)cc2oc1=O (configuration not stated),inactive,
CCC(=O)c1cn(CCOc2ccccc2OC)c2ccccc12,,-12.4% [at 1.91 µM]
CN(C)S(=O)(=O)c1cc(NC(=O)CN2C(=O)NC3(CCCc4ccccc43)C2=O)ccc1Cl (configuration not stated),inactive,

Compound,Potency,"activity change, negative = inhibition"
CCOC(=O)c1cccnc1NC(=O)c1ccncc1,inactive,
Cc1ccc(S(=O)(=O)NCC(=O)Nc2ccc3c(c2)OCCO3)cc1,inactive,
CCCc1nnc(NC(=O)c2cc(OC)cc(OC)c2)s1,11.2 µM (active),
COc1ccc(CCNC(=O)c2cnc(Cl)c(Cl)c2)cc1,inactive,
COc1ccc2c3c(c(=O)oc2c1)C1O[C@](CCCCN2C(=O)c4ccccc4C2=O)(Cc2c1ccc1ccccc21)O3,,-28.3% [at 10 µM]
CC(=O)COc1ccc2c(-c3ccccc3)cc(=O)oc2c1,inactive,
CC(=O)Nc1ccc(/C=N/Nc2ccc(C(=O)c3c(C)cc4ccccn34)cc2[N+](=O)[O-])cc1,inactive,
COc1cc2c(cc1OC)/C(=C/C(=O)c1ccc(NC(C)=O)cc1)NCC2,inactive,
CC(=O)Nc1ccc(NC(=O)COc2ccc(-c3ccccc3)cc2)cc1,inactive,
C=CCn1c(-c2sc(-c3ccccc3)nc2C)n[nH]c1=S,2.51 µM (active),
COc1ccc(NC(=S)N2CCCC(CO)C2)c(OC)c1 (configuration not stated),inactive,
Cc1cc2c(=O)n(CC(=O)NCC(=O)Nc3ccc(C(C)C)cc3)cnc2s1,inactive,
CC1CC(C)CN(S(=O)(=O)c2cccc3nonc23)C1 (configuration not stated),inactive,
O=C(N/C(=C\c1ccc([N+](=O)[O-])cc1)C(=O)N1CCOCC1)c1cccc(Br)c1,inactive,
CC1(C(=O)N/N=C/c2cc3c(cc2Br)OCO3)CC1(Br)Br (configuration not stated),inactive,
CC(=O)c1ccc(S(=O)(=O)N(C)CCCC(=O)N(C)Cc2ccccc2F)cc1,inactive,
CCOC(=O)C1CCN(C(=O)COc2cccc3ccccc23)CC1,inactive,
CCOC(=O)C1=C(c2ccccc2)NC(=O)NC1c1cc(OC)c(OC)cc1OC (configuration not stated),inactive,
COc1ccc(CCNC(=O)c2nnc(CS(=O)(=O)c3ccccc3)o2)cc1OC,inactive,
O=C(NCCCc1ccccc1)C(=O)c1c[nH]c2ccccc12,inactive,
